In PubChem BioAssay:
Activity calls are given as the source filed them.

Assays:
[1] = optical density shifts of acrAB sulA E. coli – strain DRC41, OD650, 48 h, E. coli filamentation inducer project, primary screen (AID 1152); conditions: higher = more signal, called active from +8 up or from −8 down;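 note: E. coli MC1000 strain DRC41 lacking acrAB efflux pump and sulA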
[2] = probe aLefty1 binding on compound microarray – biochemical, small-molecule microarray, 635/667 nm fluorescence, primary screen (AID 1153); conditions: higher = more signal;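 note: score merges spot fluorescence with signal-to-noise ratio from the scanned slide images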
[3] = plasmodial surface anion channel blockers, osmotic lysis – cell-based, P. falciparum Indochina, OD700, 1 h, primary screen (AID 1154); conditions: P. falciparum Indochina infected RBC osmotic lysis, higher = more signal, called active from +8 up or from −8 down
[4] = plasmodial surface anion channel blockers, osmotic lysis – cell-based, P. falciparum Indochina, OD700, 2 h, primary screen (AID 1155);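 note: lysis reports solute entry through the parasite surface anion channel PSAC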; conditions: P. falciparum Indochina infected erythrocytes, higher = more signal, called active from +8 up or from −8 down
[5] = changes in parasitized red cell lysis, either direction – P. falciparum Indochina, OD700, 3 h, PSAC antagonist project, primary screen (AID 1156); conditions: P. falciparum-infected erythrocytes, osmotic lysis, higher = more signal, called active from +8 up or from −8 down
[6] = plasmodial surface anion channel blockers, osmotic lysis – cell-based, P. falciparum Indochina, OD700, 18 h, primary screen (AID 1157); conditions: P. falciparum Indochina infected erythrocytes, osmotic lysis OD700, 18 h; higher = more signal, called active from +8 up or from −8 down
[7] = S6 kinase pathway phospho-S6 level changes – cell-based, A549, cytoblot, luminescence, serum-stimulated, primary screen (AID 1158); conditions: 5 h, higher = more signal;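 note: serum-stimulated A549 lung adenocarcinoma cells; signal is phosphorylated S6 detected by cytoblot immunostaining with HRP secondary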
[8] = target: NADPH oxidase 2 (Homo sapiens) (UniProt P04839); assay: compounds shifting NOX2 Amplex Red fluorescence – cell-based, HEK293-NOX2, PMA-stimulated, NOX inhibitor project, primary screen (AID 1159); conditions: 45 min, higher = more signal, called active from +8 up or from −8 down; note: test concentration not given here
Chain of NADPH oxidase 2 (Homo sapiens) (P04839 whole entry, looked up): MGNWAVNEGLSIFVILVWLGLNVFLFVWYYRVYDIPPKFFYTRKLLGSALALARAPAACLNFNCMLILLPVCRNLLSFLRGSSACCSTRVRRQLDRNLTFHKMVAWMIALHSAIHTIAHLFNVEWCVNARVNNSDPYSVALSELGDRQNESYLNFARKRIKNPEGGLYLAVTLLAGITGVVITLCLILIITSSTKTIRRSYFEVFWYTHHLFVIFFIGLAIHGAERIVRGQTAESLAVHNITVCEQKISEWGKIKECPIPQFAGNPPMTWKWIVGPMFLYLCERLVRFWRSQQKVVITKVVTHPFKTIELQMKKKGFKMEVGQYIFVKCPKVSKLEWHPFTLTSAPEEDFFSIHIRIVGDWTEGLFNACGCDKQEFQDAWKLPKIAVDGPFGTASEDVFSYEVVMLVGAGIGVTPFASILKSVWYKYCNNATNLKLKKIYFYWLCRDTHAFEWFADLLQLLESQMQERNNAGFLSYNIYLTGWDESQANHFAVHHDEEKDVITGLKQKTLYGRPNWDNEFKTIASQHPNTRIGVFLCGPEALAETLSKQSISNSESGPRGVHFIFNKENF

[9] = target: NADPH oxidase 4 (Homo sapiens) (UniProt Q9NPH5); assay: compounds shifting NOX4 Amplex Red fluorescence – cell-based, HEK293-NOX4, tetracycline-induced, NOX inhibitor project, primary screen (AID 1160); conditions: HEK293-NOX4, Amplex Red H2O2 fluorescence, 45 min; higher = more signal, called active from +8 up or from −8 down
Chain of NADPH oxidase 4 (Homo sapiens) (Q9NPH5 whole entry, looked up): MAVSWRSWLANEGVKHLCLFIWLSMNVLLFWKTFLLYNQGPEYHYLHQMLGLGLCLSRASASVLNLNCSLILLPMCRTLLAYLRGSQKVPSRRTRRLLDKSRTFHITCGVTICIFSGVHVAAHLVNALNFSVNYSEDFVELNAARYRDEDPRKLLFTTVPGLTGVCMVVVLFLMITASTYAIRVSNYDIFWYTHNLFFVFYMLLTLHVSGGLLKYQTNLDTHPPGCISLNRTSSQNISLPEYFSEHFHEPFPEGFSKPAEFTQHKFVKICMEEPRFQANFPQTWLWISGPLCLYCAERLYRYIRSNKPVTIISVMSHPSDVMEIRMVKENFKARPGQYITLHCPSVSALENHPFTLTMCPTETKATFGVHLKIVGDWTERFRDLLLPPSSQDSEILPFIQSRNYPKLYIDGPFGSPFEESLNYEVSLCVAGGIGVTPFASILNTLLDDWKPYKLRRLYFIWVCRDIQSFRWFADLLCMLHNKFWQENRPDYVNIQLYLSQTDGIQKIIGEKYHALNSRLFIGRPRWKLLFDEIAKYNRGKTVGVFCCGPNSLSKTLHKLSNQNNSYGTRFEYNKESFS

[10] = target: NADPH oxidase 5 (Homo sapiens) (UniProt Q96PH1); assay: compounds shifting NOX5 Amplex Red fluorescence – cell-based, HEK293-NOX5, NOX inhibitor project, primary screen (AID 1161); conditions: HEK293-NOX5, ionomycin, 45 min, higher = more signal
Chain of NADPH oxidase 5 (Homo sapiens) (Q96PH1 whole entry, looked up): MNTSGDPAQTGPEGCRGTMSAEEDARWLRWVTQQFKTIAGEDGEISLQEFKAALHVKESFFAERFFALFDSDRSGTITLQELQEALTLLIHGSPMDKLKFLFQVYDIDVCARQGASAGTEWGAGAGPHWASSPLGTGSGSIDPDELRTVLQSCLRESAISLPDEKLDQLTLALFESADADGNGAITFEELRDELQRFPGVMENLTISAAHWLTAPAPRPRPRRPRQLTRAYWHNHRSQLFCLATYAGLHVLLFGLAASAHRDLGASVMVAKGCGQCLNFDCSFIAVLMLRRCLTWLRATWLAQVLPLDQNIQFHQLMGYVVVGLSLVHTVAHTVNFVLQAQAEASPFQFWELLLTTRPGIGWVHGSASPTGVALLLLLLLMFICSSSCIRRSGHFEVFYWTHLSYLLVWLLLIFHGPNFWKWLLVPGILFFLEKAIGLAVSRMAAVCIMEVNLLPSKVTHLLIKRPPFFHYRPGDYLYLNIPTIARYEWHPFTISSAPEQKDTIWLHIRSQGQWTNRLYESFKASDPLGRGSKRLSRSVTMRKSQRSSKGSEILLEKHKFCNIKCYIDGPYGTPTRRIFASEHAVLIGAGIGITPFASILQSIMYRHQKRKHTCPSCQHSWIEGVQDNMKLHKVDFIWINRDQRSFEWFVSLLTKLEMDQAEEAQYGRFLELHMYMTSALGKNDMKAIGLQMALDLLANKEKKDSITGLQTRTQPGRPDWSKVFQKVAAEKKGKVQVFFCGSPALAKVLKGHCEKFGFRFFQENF

[11] = compound effects on lung adenocarcinoma cell viability – A549, calcein-AM fluorescence, 48 h, basal, profiling panel (AID 1162); conditions: higher = more signal; note: test concentration not given here
[12] = compound effects on differentiated 3T3-L1 adipocyte viability – cell-based, 3T3-L1 adipocytes, calcein-AM fluorescence, 48 h, basal, profiling panel (AID 1163); conditions: 3T3-L1 adipocytes viability, higher = more signal; note: test concentration not given here
[13] = compound effects on hepatocellular carcinoma cell viability – HepG2, calcein-AM fluorescence, 48 h, basal, profiling panel (AID 1164); conditions: higher = more signal; note: test concentration not given here
[14] = compound effects on multiple myeloma cell viability – MM1S, calcein-AM fluorescence, 48 h, basal, profiling panel (AID 1165); conditions: higher = more signal; note: test concentration not given here
[15] = calcein-AM signal in unstimulated myeloma cells – cell-based, calcein-AM fluorescence, 48 h, PK04 Diversity Set, profiling panel (AID 1166); conditions: RPMI8226 myeloma viability, higher = more signal;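 note: cells grown under basal conditions without added stimulus; test concentration not given here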
[16] = JC-1 mitochondrial signal, unstimulated HepG2 cells – cell-based, JC-1 fluorescence, 24 h, 100 nL compound, profiling panel (AID 1167); conditions: HepG2 mitochondrial potential, higher = more signal; note: test concentration not given here
[17] = JC-1 mitochondrial signal, unstimulated adipocytes – cell-based, JC-1 fluorescence, 3T3-L1 adipocytes, 24 h, 100 nL compound, profiling panel (AID 1168); conditions: JC-1 mitochondrial fluorescence, higher = more signal, called active from +8 up or from −8 down; note: test concentration not given here
[18] = JC-1 mitochondrial signal, unstimulated myeloma cells – cell-based, JC-1 fluorescence, RPMI8226, 24 h, 100 nL compound, profiling panel (AID 1169); conditions: JC-1 mitochondrial potential fluorescence, higher = more signal; note: test concentration not given here
[19] = JC-1 mitochondrial signal, unstimulated MM1S myeloma – cell-based, JC-1 fluorescence, 24 h, 100 nL compound, profiling panel (AID 1170); conditions: MM1S mitochondrial potential, higher = more signal; note: test concentration not given here
[20] = resazurin metabolic signal in A549 cells – cell-based, resazurin fluorescence, 24 h, PK04 Diversity Set, profiling panel (AID 1171); conditions: A549 viability, higher = more signal, called active from +8 up or from −8 down; note: test concentration not given here

| SMILES | z-score [1] | composite z-score [2] | z-score [3] | z-score [4] | z-score [5] | z-score [6] | z-score [7] | z-score [8] | z-score [9] | z-score [10] | z-score [11] | z-score [12] | z-score [13] | z-score [14] | z-score [15] | z-score [16] | z-score [17] | z-score [18] | z-score [19] | z-score [20] |
| --- | --- | --- | --- | --- | --- | --- | --- | --- | --- | --- | --- | --- | --- | --- | --- | --- | --- | --- | --- | --- |
| CCCNC(=O)[C@@]1(c2ccc([N+](=O)[O-])cc2)CC(=O)N(C2CCCCC2)[C@@H]1c1ccc(CO)cc1I | -0.123 (inactive) | 0.317 | 19.3 (active) | 3.4 (inactive) | 3.38 (inactive) | 0.722 (inactive) | -0.275 | 1.02 (inactive) | 0.187 (inactive) | 1.16 | -0.165 | -0.599 | -0.451 | -3.22 | -1.01 | 0.22 | -1.13 (inactive) | -0.677 | -1.11 | 0.72 (inactive) |
| COCCOC(=O)N1C(=O)[C@@]2(c3cc(C#CC4(O)CCCCCC4)ccc31)[C@H](c1ccccc1OCCO)N1[C@H](c3ccccc3)[C@H](c3ccccc3)OC(=O)[C@H]1[C@@H]2C(N)=O | -0.552 (inactive) | -0.0046 | 4.08 (inactive) | 1.76 (inactive) | -0.971 (inactive) | 0.76 (inactive) | -0.255 | 1.8 (inactive) | -0.551 (inactive) | -0.269 | -2.37 | 0.943 | -4.78 | -3.43 | -4.62 | -2.3 | 1.8 (inactive) | -1.14 | -1.88 | -2.94 (inactive) |
| C=CC1c2cc(O)c(OC)cc2CCN1Cc1sc2ccccc2c1Cl (stereo not given) | -1.38 (inactive) | 0.268 | 17.9 (active) | 5.17 (inactive) | -0.604 (inactive) | 1.41 (inactive) | -0.248 | -4.21 (inactive) | -2.48 (inactive) | -2.08 | -4.28 | 0.155 | -4.42 | -3.24 | -4.45 | -3.08 | -0.224 (inactive) | -0.811 | -0.358 | -0.784 (inactive) |
| COc1ccc([Si](C)(C)[C@H]2[C@H](CCn3cc([C@H](O)c4ccccc4)nn3)O[C@@]3(C(=O)N(Cc4cccc(N5C(=O)c6cccc7cccc5c67)c4)c4ccccc43)[C@@H]2C)cc1 | -0.749 (inactive) | -0.0141 | 1.23 (inactive) | -0.38 (inactive) | -0.58 (inactive) | 0.376 (inactive) | -0.0203 | 0.918 (inactive) | 1.57 (inactive) | 1.56 | -0.252 | 0.0344 | -0.506 | -0.342 | -1.56 | -0.411 | -1.63 (inactive) | -0.00407 | -0.319 | -0.884 (inactive) |
| COc1ccc([Si](C)(C)[C@@H]2[C@@H](CCn3cc([C@H](O)c4ccccc4)nn3)O[C@]3(C(=O)N(Cc4ccc(N5CCOC5=O)cc4)c4ccccc43)[C@H]2C)cc1 | 1.34 (inactive) | 0.142 | 28.2 (active) | 17.1 (active) | 1.45 (inactive) | 1.63 (inactive) | 0.0719 | 1.31 (inactive) | 2.36 (inactive) | 1.74 | -0.0046 | 0.417 | 0.215 | -1.06 | -1.3 | 1.67 | 0.00306 (inactive) | 0.417 | -0.657 | 0.595 (inactive) |
| Cc1ccc(C(C)CC(O)C2C=CC3C(=O)N(c4ccccc4)C(=O)C3N2Nc2ccc(C(C)C)cc2)o1 (stereo not given) | -1.84 (inactive) | 0.629 | 1.45 (inactive) | 0.871 (inactive) | 0.948 (inactive) | 0.631 (inactive) | -1.31 | -0.831 (inactive) | -2.34 (inactive) | -3.53 | -1.12 | -0.279 | 0.137 | -1.41 | -1.19 | -2.29 | -1.44 (inactive) | -0.778 | 0.772 | -0.634 (inactive) |
| COc1cc2c(cc1OC)CN(C(=O)[C@H]1[C@@H]3C(=O)O[C@@H](c4ccccc4)[C@@H](c4ccccc4)N3[C@@H](c3ccc(OCCO)cc3)[C@]13C(=O)Nc1ccc(C#CC4(O)CCCCCC4)cc13)CC2 | 1.9 (inactive) | 1.51 | 3.15 (inactive) | 2.15 (inactive) | 1.08 (inactive) | 1.35 (inactive) | 0.108 | 1.32 (inactive) | 0.882 (inactive) | 1.28 | 0.943 | 0.0483 | 1.17 | 0.217 | 0.0846 | -0.871 | 0.568 (inactive) | -0.338 | -0.852 | -0.354 (inactive) |
| C[C@]12C(=O)N(CCCCCCO)[C@@H]3C(=O)N(c4ccc(Cl)cc4)CC=CC31O[C@@H]1/C=C\CCCOC(=O)C12 (stereo not given in full) | 1.64 (inactive) | -0.25 | 2.61 (inactive) | -1.32 (inactive) | -0.397 (inactive) | -1.66 (inactive) | 0.654 | 1.12 (inactive) | 0.428 (inactive) | 2.22 | 0.41 | 1.23 | 2.06 | 1.61 | 0.0929 | 1.09 | -0.317 (inactive) | 0.655 | 0.411 | -0.0459 (inactive) |
